HPGD block – qHTS Assay for Inhibitors of HPGD (15-Hydroxyprostaglandin Dehydrogenase); purified HPGD, NADH fluorescence kinetic, PGE2 substrate; 15-hydroxyprostaglandin dehydrogenase [NAD(+)] (Homo sapiens), P15428; Potency, µM, without a hit: at the highest dose activity change, negative = inhibition, usual class: inhibitors; AID 894, 2007; actives 4.3% (n = 150,000); note: potency is the fitted concentration of half-maximal effect
Target sequence (P15428 whole entry, looked up): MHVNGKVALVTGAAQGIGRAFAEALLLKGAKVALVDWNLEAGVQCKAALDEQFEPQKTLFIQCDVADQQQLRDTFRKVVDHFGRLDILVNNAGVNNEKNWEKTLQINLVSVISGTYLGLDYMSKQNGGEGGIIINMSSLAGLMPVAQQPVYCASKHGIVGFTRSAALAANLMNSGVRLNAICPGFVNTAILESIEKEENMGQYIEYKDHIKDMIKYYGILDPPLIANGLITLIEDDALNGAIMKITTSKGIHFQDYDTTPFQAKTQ
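20 nM HPGD preincubated 15 min at room temperature with compound in 50 mM Tris-HCl pH 8, 0.01% Tween 20. Started with 1 mM NAD+ and 30 uM prostaglandin E2; NADH fluorescence (360/450 nm) read 5 times over 30-s intervals, last minus first.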
ALDH1A1 block – qHTS Assay for Inhibitors of Aldehyde Dehydrogenase 1 (ALDH1A1); Purified ALDH1A1, NADH fluorescence, propionaldehyde substrate; Potency, µM (titrated, usually from 75.3 µM), for inactives: top-dose activity, negative = inhibition, actives largely listed as inhibitors; actives 7.3% (n = 220,000);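 note: potency is the fitted concentration of half-maximal effect; plate controls were no enzyme wells and a reference inhibitor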
IMPase inh – qHTS Assay for Identifying the Cell-Membrane Permeable IMPase Inhibitors; inhibition (IP1 accumulation), % at 46.1 µM; AID 901, 2007; 120,000 tested, under 10 active; CHO-M1 cells, IP1 accumulation, HTRF TR-FRET ratio; active = well fitted curve in the direction sought with a large enough effect in the signal ratio, not every such curve was filed as active; inconclusive = small, poorly fitted or top-dose-only effect, or a change in a side signal; inactive = no such curve, though single readings can be large or run the other way; the % refers to the signal ratio;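 note: cells stimulated with carbachol in lithium chloride buffer; plate controls were DMSO basal wells for no effect and reference inhibitor wells for full effect; higher means more IMPase inhibition seen as more IP1 and lower FRET ratio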
Target sequence (P97697 whole entry, looked up): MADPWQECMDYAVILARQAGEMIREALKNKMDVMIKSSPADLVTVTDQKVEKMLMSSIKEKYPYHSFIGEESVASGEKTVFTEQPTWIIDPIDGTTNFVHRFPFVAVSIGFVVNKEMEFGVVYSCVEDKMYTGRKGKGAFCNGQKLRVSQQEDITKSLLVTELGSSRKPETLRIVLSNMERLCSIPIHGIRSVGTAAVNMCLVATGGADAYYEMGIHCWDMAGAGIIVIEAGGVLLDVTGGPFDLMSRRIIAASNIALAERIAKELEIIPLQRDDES
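The IP-One HTRF competitive assay in carbachol-stimulated CHO-M1 cells quantifies cellular IP1. Compounds spanned up to 46 uM final, and activity is expressed as AC50 from concentration-response fits of the ratio and donor data.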
IMPase Li inh – qHTS Assay for Identifying the Cell-Membrane Permeable IMPase Inhibitors: Potentiation with Lithium; CHO-M1 cells, IP1 TR-FRET (IP-One), carbachol + lithium; Potency, µM (highest dose often 59.4 µM), without a hit: at the top dose activity, negative = IMPase inhibition, actives largely listed as inhibitors; AID 1457, 2008; actives 0.35% (n = 210,000); active = well fitted inhibition curve with a large enough effect; inconclusive = small, poorly fitted or top-dose-only effect; inactive = no such curve, though single readings can be large or run the other way;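 note: IP1 builds up when IMPase is blocked and the TR-FRET signal falls; potency is the fitted concentration of half-maximal effect; plate controls were basal vehicle for no effect and high inhibitor control for full effect; nearly all actives have a fitted effect of over 50% in size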
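Steps: plate 2000 CHO-M1 cells per well and culture 16–30 h; add compound and lithium; incubate 30 min, 37C; add d2-IP1 tracer and Eu cryptate anti-IP1 antibody in lysis buffer; read after 10 min at room temperature.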
PNC assembly inh – High Content Assay for Compounds that inhibit the Assembly of the Perinucleolar Compartment; PC3M PTB-GFP, PNC prevalence imaging, 16 h; stronger effect = lower value; actives 3.1% (n = 140,000); AID 2417, 2010; activity change (PNC), negative = inhibition, % at 10 µM;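 active = readout at or below -70, meaning at least 70% loss of cells showing the perinucleolar compartment, a nuclear body marking cancer cells; inconclusive = readout between -30 and a set limit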;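 note: plate controls were DMSO wells for no effect and camptothecin positive control wells for full effect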
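PC3M cells stably expressing PTB-GFP, 750–1000 cells/well, treated 16 h at 37 °C with compound (23 nl of library stock), in duplicate. After paraformaldehyde fixation and Hoechst stain, imaged at 20x; PNC prevalence scored by image analysis.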
An asterisk follows results filed as active; ? = inconclusive; · = no result shown; [ ] = remark or other dose. Sampled rows, rich in hits. Any-hit rate of the full collection: about 11%. Unless noted, calls come from the whole dose curve; as a rule, active = well fitted inhibition curve with a large enough effect (not every such curve was filed as active); inconclusive = small, poorly fitted or top-dose-only effect, or another doubt; inactive = no such curve, though single readings can be large or run the other way. Unless noted, % is set by controls: 0 for no effect and ±100 for the full control effect.

SMILES | HPGD block | ALDH1A1 block | IMPase inh | IMPase Li inh | PNC assembly inh
Cc1ccc(SCc2noc(C(=O)NC(C)C)c2C(=O)O)cc1C | -14% | ? | 1 | -5%[38.3 µM] | -1
Cc1ccc(-n2nnnc2SCC(=O)N2CCN(C(=O)c3ccco3)CC2)c(C)c1 | -5% | ? | -4 | 14%[38.3 µM] | -83*
Cc1noc(NS(=O)(=O)c2ccc(NC(=O)CSc3n[nH]c(-c4ccccc4)n3)cc2)c1C | 4.5µM* | -13% | 14 | 6%[38.3 µM] | -17
COC(=O)c1ccc([C@H]2Nc3ccc(S(=O)(=O)Nc4ccc(C)cc4)cc3[C@H]3C=CC[C@H]32)cc1 | · | · | -5 | · | ·
CNC(=S)Nc1sc2c(c1C(=O)OC)CCC2 | · | ? | · | 12% | ·
COc1ccc(N2CSC3=C(C#N)C(c4ccc(OC)c(OC)c4)CC(=O)N3C2)c(OC)c1 (centres undefined) | 10µM* | 11µM* | 6 | -11%[38.3 µM] | 0
Cc1ccccc1-c1nc(CSc2nc3c(c(=O)[nH]2)CCC3)c(C)o1 | 4.5µM* | 9% | · | -2% | 73
c1ccc(N2CCN(Cc3ccnc4ccccc34)CC2)cc1 | -14% | 16µM* | 11 | 32%[38.3 µM] | -28
Cn1c(=O)c(-c2cc(F)cc(F)c2)nc2cnc(N3CCNCC3)nc21 | · | ? | · | 6% | ·
O=C(Nc1ccccc1)c1cc2ccccc2o1 | -16% | 9% | -6 | 5% | -100*
COCC(=O)Nc1cc(Cl)ccc1C | · | ? | · | 7% | ·
O=C(NCC1CCCO1)c1sc2cc(Cl)ccc2c1Cl (centres undefined) | 14µM* | ? | 5 | 17% | ?
CO[C@H]1COC(=O)[C@H](C)NC(=O)[C@@H](C)COC(=O)[C@H]2CCCN2C(=O)C/C=C\[C@H]1C | · | 9%[13.5 µM] | · | · | ·
Oc1csc(Cc2nc(-c3ccc(-c4ccccc4)cc3)cs2)n1 | -27% | ? | 0 | -24%[38.3 µM] | -2
CC(C)CC(=O)NS(=O)(=O)c1ccc(N)cc1 | -2% | 10µM* | 7 | 0% | ?
CC(C)(C)C(=O)Nc1ccccc1C(=O)Nc1ccncc1 | -17% | 8% | -12 | -4% | -100*
CC(=O)c1ccc(NC(=O)c2cn(-c3ccccc3)nc2-c2ccc(Br)cc2)cc1 | · | · | -7 | · | ·
CC(=O)c1cc(NC(=O)c2cccc(C(F)(F)F)c2)c(=O)oc1C | · | 3.5µM* | · | 19% | ·
CS(=O)(=O)N(CC(=O)NCCSc1ccccc1)c1cc(C(F)(F)F)ccc1Cl | · | · | 13 | · | ·
CC(=O)c1ccc(NC(=O)CSCC(=O)Nc2ccc3ccccc3c2)cc1 | -12% | ? | -1 | 27%[38.3 µM] | ?
Cn1c(NC(=O)c2ccccc2)c(-c2ccccn2)c(=O)c2ccccc21 | -13% | 8% | 6 | 22µM* | 9
COc1ccccc1-n1c(SCC(=O)Nc2ccc3c(c2)OCO3)nc2c(c1=O)SCC2 | -18% | 20µM* | -11[1.84 µM] | 13%[38.3 µM] | -16
CC(C)N1CCC(N2CCN(C3CCCC3)CC2CCO)CC1 (centres undefined) | · | 0% | · | -4% | ·
O=C(CCN1C(=O)C2C3C=CC(C3)C2C1=O)N1CCN(c2ccccc2Cl)CC1 (centres undefined) | -7% | 2µM* | -1 | 44%[38.3 µM] | ?
CCCCC[C@H](O)/C=C/[C@H]1OC(O)C[C@H](O)[C@@H]1C/C=C\CC(=O)O (some centres undefined) | -8% | -13% | · | -1% | ·
SMILES | HPGD block | ALDH1A1 block | IMPase inh | IMPase Li inh | PNC assembly inh
CC1CCc2sc(C(=O)N/N=C/c3ccc([N+](=O)[O-])cc3)cc2C1 (centres undefined) | -11% | 3% | 1 | 0% | ?
CCCC(=O)Nc1sc(C)c(-c2ccc(OC)cc2)c1C#N | -9% | 3% | -8 | -23% | 35
COc1ccc(N2C(=O)C(CN3CCN(C)CC3)C2c2ccccc2)cc1 (centres undefined) | · | -1% | · | 3% | ·
Cc1cccc(N2CCN(C(=S)c3ccccc3)CC2)c1 | · | ? | · | 25% | ·
O=C(NCC(=O)N(Cc1cccs1)C(C(=O)NC1CCCCC1)c1ccco1)c1ccco1 (centres undefined) | -4% | 22µM* | 15 | 12% | 10
CC(C)[C@H](NC(=O)CNC(=O)OC(C)(C)C)C(=O)N[C@H](C=O)C(C)C | · | -4% | · | -11% | ·
COC(=O)Cn1c(=NC(=O)c2nc3ccccc3s2)sc2cc(S(N)(=O)=O)ccc21 | ? | ? | · | -5% | -23

Assay outcomes: PubChem BioAssay, National Center for Advancing Translational Sciences (NCATS)
